Data reported in PubChem BioAssay AID1460 (National Center for Advancing Translational Sciences (NCATS), 2008).
Screen size: about 270,000 compounds; about 5,800 (2.1%) were called active. About 16% were inconclusive and are not listed. The call rests on the fitted dose curve; in most records, active means well fitted inhibition curve with a large enough effect; inconclusive means small, poorly fitted or top-dose-only effect; inactive means flat fitted curve, though single readings scatter. Only a selection was taken, and actives are over-represented in it overall.

Target: Microtubule-associated protein tau (Homo sapiens) (UniProt P10636)
Test: qHTS for Inhibitors of Tau Fibril Formation, Thioflavin T Binding; further: nearly all actives have a fitted effect of over 55% in size
Conditions: recombinant tau K18 P301L (four-repeat tau fragment), heparin-induced fibrillization, ThT fluorescence; series mostly up to 57.4 µM
How it was run: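 K18 P301L tau (15 uM + 0.24 uM Alexa 594-tagged), heparin 20 uM, NaOAc pH 7, 6 h 37 C; ThT 30 uM, 1 h RT, ex 450/em 510 nm.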
Potency means the concentration at half of the fitted maximal effect.

Microtubule-associated protein tau (Homo sapiens), sequence (P10636 561-689 P618L limits assumed): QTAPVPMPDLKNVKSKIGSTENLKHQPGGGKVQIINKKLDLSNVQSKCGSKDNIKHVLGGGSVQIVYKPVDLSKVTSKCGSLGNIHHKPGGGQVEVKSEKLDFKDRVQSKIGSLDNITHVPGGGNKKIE

Potency, inactive:
CC(C)NC(=O)C(=O)N/N=C/c1ccco1, O=C(COc1ccc(Cl)cc1)Nc1ccccc1OCc1cc(=O)n2ccccc2n1, COc1ccccc1N1CCN(C(CNC(=O)C(=O)NCc2ccc(C)cc2)c2cccnc2)CC1 (centres undefined), Cc1ccc(-c2csc(SCC(=O)Nc3cc(C)on3)n2)cc1, COC(=O)c1ccccc1NC(=O)C(Cc1ccccc1)N1Cc2ccccc2C1=O (centres undefined), NS(=O)(=O)c1ccc2nc(NC(=O)COc3ccccc3)sc2c1, COc1ccc(Cl)cc1NC(=O)CCn1c(=O)c2cccn2c2ccccc21, Cc1ccc(Cn2c(=O)n(Cc3nc(-c4ccccc4)no3)c(=O)c3cc4c(cc32)OCO4)cc1, O=C(Cc1ccc(Br)cc1)N1CCN(c2ccccn2)CC1, CCc1cnc2c(c1SCC(=O)N1CCC(C)CC1)c(=O)n(C)c(=O)n2C, COc1ccccc1NC(=O)c1cc(C2CC2)nc2c1c(C)nn2-c1ccc(C)cc1, CCOCCc1nn2c(=O)cc(COC(=O)CNC(=O)c3ccc(C(C)(C)C)cc3)nc2s1, CN(C)c1ccnc2sc(C(=O)c3ccccc3)c(N)c12, COC(=O)c1ccc(NC(=O)c2cc(Cl)ccc2OC)cc1, COCCNc1ncnc2c1c(-c1ccccc1)cn2-c1ccc(C)c(Cl)c1, CC(=O)c1cc(C#N)c(SCC(=O)C(C)(C)C)nc1C, Fc1ccccc1Oc1ncnc2c1oc1ccccc12, Cc1ccccc1CNC(=O)CCCn1nc(C)c2sc3ccccc3c2c1=O, O=C(Nc1ccccc1Br)c1cc(CN2CCCC2)on1, COCCN(Cc1ccco1)C(=O)Cn1ncc2c([nH]c3ccccc32)c1=O, COCCCNC(=O)c1ccc(NC(=O)c2nsc3ccccc23)cc1, O=C(Nn1c(-c2ccccc2)nc2ccccc2c1=O)c1ccc([N+](=O)[O-])cc1, CN(C)S(=O)(=O)c1cccc(C(=O)Nc2cccnc2)c1

Potency, active:
Cc1cccc(N=C2NC(=O)/C(=C/c3cn(C)c4ccccc34)S2)c1 11.2 µM, Cc1c(N=Nc2ccc(N(C)C)cc2)c(=O)n(-c2ccccc2)n1C 15.8 µM, Cc1ccccc1C(CC(=O)c1cccs1)C(C#N)C#N (centres undefined) 25.1 µM, COc1ccc2c(c1)C(C)=CC(C)(C)N2C(=O)Nc1ccccc1 28.2 µM, c1ccc(CSc2nnc(-c3ccco3)c(-c3ccco3)n2)cc1 7.94 µM, CCCCN1C(=O)/C(=C(/C#N)C(N)=O)c2ccccc21 20 µM
